# Results from PubChem BioAssay (Tox21).
# Results filed as inconclusive are left out. Active and inactive are the calls of the source. Calls come from the whole dose curve; as a rule, active = well fitted cell-killing curve with a large enough effect in the repeat runs; inconclusive = weak or mixed curves, or effect the other way; inactive = no such curve, though single readings can be large or run the other way.
# Test: qHTS assay to identify small molecule antagonists of the vitamin D receptor (VDR) signaling pathway - cell viability counter screen (AID 743225); note: nearly all actives have a fitted effect of over 50% in size
# Conditions: VDR-bla HEK293T viability, CellTiter-Glo luminescence, 16 h; series mostly up to 61 µM
# Method in brief: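 Compounds were pinned onto VDR-bla HEK 293T cells together with 1-alpha,25-dihydroxyvitamin D3 at 3 nM final. After 16 h at 37C and 5% CO2 plus the reporter readout, cell viability was measured by CellTiter-Glo luminescence (30 min, room temperature).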
row,Compound,outcome
1,COC(=O)c1ccccc1C(=O)OC,inactive
2,O=c1n(Cl)c(=O)n(Cl)c(=O)n1Cl,inactive
3,Oc1ccccc1Cl,inactive
4,O=C1CCCN1,inactive
5,Clc1ccc(Cl)cc1,inactive
6,O=c1[nH]c(=O)[nH]c(=O)[nH]1,inactive
7,CNC(=O)Oc1ccccc1OC(C)C,inactive
8,CC(=O)C=C(C)C,inactive
9,CCOC(=O)c1ccccc1C(=O)OCC,inactive
10,C1CC2OC2CC1C1CO1 (configuration not stated),inactive
11,COC(=O)NC(=S)Nc1ccccc1NC(=S)NC(=O)OC,inactive
12,COC(=O)c1ccccc1N,inactive
13,Cc1ccc(N)cc1N,inactive
14,[O-][Cl+2]([O-])O,inactive
15,O=[N+]([O-])c1ccccc1,inactive
16,O=NN1CCCC1,inactive

row,Compound,outcome
1,O=NN1CCCCCCC1,inactive
2,CN(C)CCO,inactive
3,CCC[CH2][Sn]([Cl])([Cl])[Cl],inactive
4,C#CCN(C)[C@H](C)Cc1ccccc1,inactive
5,CC(C)NC(=O)N1CC(=O)N(c2cc(Cl)cc(Cl)c2)C1=O,inactive
6,c1ccc(-c2ccccc2)cc1,inactive
7,Cc1cc(Cl)ccc1O,inactive
8,CCC[N+](=O)[O-],inactive
9,Cc1ccc([N+](=O)[O-])cc1C,inactive
10,C=CC(N)=O,inactive
11,C=CCO,inactive
12,CC1OC(C)OC(C)O1 (configuration not stated),inactive
13,C[C@]12CC[C@H]3[C@@H](CC[C@@]45O[C@@H]4C(O)=C(C#N)C[C@]35C)[C@@H]1CC[C@@H]2O,inactive
14,O=S(=O)(c1ccc(Cl)cc1)c1cc(Cl)c(Cl)cc1Cl,inactive
15,Nc1ccc(Br)cc1,inactive
16,COc1ccc2c3c1O[C@H]1[C@@H](O)C=C[C@H]4[C@@H](C2)N(C)CC[C@@]341,inactive
